The record followed here is PubChem BioAssay.

What is called inhibition is the drop in the measured response relative to a control, in per cent.

A short description of test [1]: RPL19A-GFP modulators, yeast TOR pathway, confirmation, cell-based, S. cerevisiae, flow cytometry, cherry picks, mother/daughter gates (AID 2270;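 active means GFP response below 50% of the DMSO control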). The following applies: S. cerevisiae RPL19A-GFP strain, 3 h, at 10 µM, stronger effect = lower value, 100 = same GFP as DMSO wells. Background: A flow cytometer gives signals particle by particle.
Test [2] in a line: LAP4-GFP expression modulators in yeast, confirmation, cell-based, cherry picks, flow cytometry, mother/daughter gates (AID 2271;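 active means GFP response above 150% of the DMSO control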;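 further: ratio of sample to DMSO plate mean so 100% equals DMSO level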). The following applies: S. cerevisiae LAP4-GFP strain, 3 h, at 10 µM, stronger effect = higher value, 100 means same as DMSO control.
The nature of test [3]: modulators of MEP2-GFP levels in yeast, confirmation, S. cerevisiae, flow cytometry GFP, cherry picks (AID 2272;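 active means GFP response above 150% of the DMSO control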;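 further: ratio of well signal to plate DMSO mean so 100% equals DMSO level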). As to conditions: S. cerevisiae MEP2-GFP strain, 3 h, at 10 µM, stronger effect = higher value.
Test [4] can be described thus: AGP1-GFP expression modulators, hit retest, confirmation, cell-based, flow cytometry, S. cerevisiae, cherry picks (AID 2273).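 Further: median GFP channel fluorescence over the whole cell population gate.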 As to conditions: S. cerevisiae AGP1-GFP strain, 3 h, at 10 µM.
Test [5] in a line: modulators of CIT2-GFP expression in yeast, confirmation, S. cerevisiae, GFP fusion, cherry picks, mother/daughter gates (AID 2274). As to conditions: S. cerevisiae CIT2-GFP strain, flow cytometry, 3 h, at 10 µM, stronger effect = higher value.
The nature of test [6]: inhibitors of CD8+ T cell-vesicle binding, pilot screen, LFA-1/ICAM-1 modulator project, MLPCN validation set, flow cytometry (AID 2523;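 active means response below a set limit, under 55% cells CD8-positive and vesicle-bound, and CD8 cells' 90th-percentile brightness under 279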;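 on vesicle binding response: mean PE anti-B7-1 fluorescence of CD8+ cells relative to row control; 100% = QL9-loaded vesicles with DMSO vehicle in the same plate row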). The following applies: 2C mouse CD8+ T cells, at 7 µM, stronger effect = lower value; double positive events: measured here: CD8+/vesicle+ event percentage.
In test [7] the target is Integrin beta-1 (Homo sapiens) + Integrin alpha-4 (Homo sapiens) (UniProt P13612+P05556). The test can be described thus: inhibition of HUTS-21 binding to VLA-4, pilot screen, VLA-4 allosteric modulator project, U937 cells, HUTS-21 mAb, flow cytometry, validation set (AID 2674;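 active means inhibition above 50%, about 3 SD of the validation set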;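 further: antibody binding induced by the VLA-4 ligand LDV present at three times its Kd; 0% = LDV ligand with antibody and no compound and 100% = antibody without LDV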). The following applies: HUTS-21 LIBS mAb binding, at 6.7 µM, stronger effect = higher value, binding induced by LDV ligand.
Chain of Integrin beta-1 (Homo sapiens) + Integrin alpha-4 (Homo sapiens) (P05556 whole entry, looked up): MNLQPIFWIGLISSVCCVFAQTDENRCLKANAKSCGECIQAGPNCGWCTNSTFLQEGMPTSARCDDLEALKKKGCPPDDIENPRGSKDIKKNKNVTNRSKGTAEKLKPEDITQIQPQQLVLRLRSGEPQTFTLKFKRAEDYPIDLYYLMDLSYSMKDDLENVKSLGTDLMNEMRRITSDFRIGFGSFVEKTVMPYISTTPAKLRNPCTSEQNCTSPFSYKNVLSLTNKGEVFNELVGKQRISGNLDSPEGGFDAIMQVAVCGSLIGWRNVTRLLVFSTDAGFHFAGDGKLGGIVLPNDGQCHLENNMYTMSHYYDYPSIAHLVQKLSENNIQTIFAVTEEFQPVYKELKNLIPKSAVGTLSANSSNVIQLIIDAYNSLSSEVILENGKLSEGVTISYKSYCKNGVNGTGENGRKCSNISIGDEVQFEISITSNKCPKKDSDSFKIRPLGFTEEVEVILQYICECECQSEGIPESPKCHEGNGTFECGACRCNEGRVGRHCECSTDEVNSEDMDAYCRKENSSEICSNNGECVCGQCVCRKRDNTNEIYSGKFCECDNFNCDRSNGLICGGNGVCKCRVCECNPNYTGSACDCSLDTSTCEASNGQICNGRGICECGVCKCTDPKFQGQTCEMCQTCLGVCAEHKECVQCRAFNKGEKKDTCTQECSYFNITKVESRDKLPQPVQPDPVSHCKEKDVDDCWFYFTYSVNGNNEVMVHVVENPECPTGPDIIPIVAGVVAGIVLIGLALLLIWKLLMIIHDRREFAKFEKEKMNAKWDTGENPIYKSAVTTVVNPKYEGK
Chain of Integrin beta-1 (Homo sapiens) + Integrin alpha-4 (Homo sapiens) (P13612 whole entry, looked up): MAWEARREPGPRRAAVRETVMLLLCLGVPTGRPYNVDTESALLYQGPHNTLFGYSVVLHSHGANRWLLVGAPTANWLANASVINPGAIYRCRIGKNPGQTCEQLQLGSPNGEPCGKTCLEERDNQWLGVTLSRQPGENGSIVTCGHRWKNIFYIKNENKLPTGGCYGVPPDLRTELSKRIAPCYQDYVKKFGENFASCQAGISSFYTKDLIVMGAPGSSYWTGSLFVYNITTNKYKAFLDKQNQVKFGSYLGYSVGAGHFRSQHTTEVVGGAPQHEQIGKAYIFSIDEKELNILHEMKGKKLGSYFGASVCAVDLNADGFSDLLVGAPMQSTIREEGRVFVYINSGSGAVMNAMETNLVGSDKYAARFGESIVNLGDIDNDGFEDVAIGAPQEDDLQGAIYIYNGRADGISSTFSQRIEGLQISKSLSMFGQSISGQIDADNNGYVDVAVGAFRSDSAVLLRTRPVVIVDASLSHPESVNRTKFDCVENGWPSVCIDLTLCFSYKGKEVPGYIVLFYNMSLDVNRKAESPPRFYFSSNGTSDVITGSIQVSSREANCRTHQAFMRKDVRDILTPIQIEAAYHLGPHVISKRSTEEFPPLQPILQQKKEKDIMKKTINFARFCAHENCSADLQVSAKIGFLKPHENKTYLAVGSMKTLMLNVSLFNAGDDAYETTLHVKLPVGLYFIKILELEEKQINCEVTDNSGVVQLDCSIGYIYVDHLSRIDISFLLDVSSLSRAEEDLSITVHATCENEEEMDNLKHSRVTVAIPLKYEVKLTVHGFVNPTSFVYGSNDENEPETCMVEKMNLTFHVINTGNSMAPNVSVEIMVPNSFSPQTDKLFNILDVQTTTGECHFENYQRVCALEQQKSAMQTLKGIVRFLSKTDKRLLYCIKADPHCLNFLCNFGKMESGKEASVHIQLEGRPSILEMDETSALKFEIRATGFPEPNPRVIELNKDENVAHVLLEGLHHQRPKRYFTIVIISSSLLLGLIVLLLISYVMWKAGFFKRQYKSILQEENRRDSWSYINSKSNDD

Test [8] in a line: superoxide lowering in aged yeast cells, pilot screen, validation compound set (AID 2706;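 active means superoxide response below 65% of plate, a cut near 3 SD across the whole screen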;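 further: yeast exposed to compound for one week at 30 degrees C before staining; 100% = mean of all compound wells on the same plate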). As to conditions: S. cerevisiae aging, superoxide DHE fluorescence; at 10 µM, stronger effect = lower value.
Test [9] addresses Beta-adrenergic receptor kinase 1 (Homo sapiens) (UniProt P25098). Put plainly: GRK2 binders displacing RNA aptamer, biochemical, validation, human GRK2, bead flow cytometry (AID 488806;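 active means aptamer binding inhibition above 30%, about 3 SD of noise from non-fluorescent compounds; inactive means inhibition at or below 30%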). The following applies: bead-bound GRK2, FAM-aptamer displacement, at 10 µM, stronger effect = higher value.
The target in test [10] is Beta-2 adrenergic receptor (Homo sapiens) (UniProt P07550). Put plainly: beta2AR agonists driving receptor internalization, pilot screen, cell-based, FAP fluorogen, flow cytometry, validation set (AID 504459;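 active means percent response above 42, roughly 3 SD of non-fluorescent test compounds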;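 further: agonist-driven loss of surface beta2AR via internalization measured by FAP dye flow cytometry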). As to conditions: Am2.2-beta2AR cells, FAP surface receptor flow cytometry; at 10 µM; stronger effect = higher value.
Chain of Beta-2 adrenergic receptor (Homo sapiens) (P07550 whole entry, looked up): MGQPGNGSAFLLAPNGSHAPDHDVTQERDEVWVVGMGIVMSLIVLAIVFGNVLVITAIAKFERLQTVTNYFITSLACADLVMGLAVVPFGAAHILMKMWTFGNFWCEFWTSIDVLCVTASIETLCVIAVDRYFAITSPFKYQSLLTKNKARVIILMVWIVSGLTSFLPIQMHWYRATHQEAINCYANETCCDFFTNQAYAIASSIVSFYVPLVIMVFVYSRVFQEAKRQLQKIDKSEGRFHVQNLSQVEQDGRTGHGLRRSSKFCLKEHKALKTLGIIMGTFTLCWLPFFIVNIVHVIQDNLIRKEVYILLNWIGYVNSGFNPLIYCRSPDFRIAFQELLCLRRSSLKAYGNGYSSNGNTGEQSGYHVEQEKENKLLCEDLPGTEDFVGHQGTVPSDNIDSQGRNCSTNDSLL
For test [11], the target named is AP-2 complex subunit beta (Homo sapiens) (UniProt P63010). The test can be described thus: inhibitors of arrestin peptide binding to AP2, pilot screen, biochemical, validation set, GST-AP2 beads, flow cytometry (AID 504541;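 active means inhibition above 54%, about 3 SD of non-fluorescent compounds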;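 further: AP2 carries R879A mutation and is captured from E. coli lysate; bead-bound FITC arrestin peptide fluorescence measuring arrestin peptide binding to AP2; 0% = DMSO wells and 100% = excess unlabeled arrestin peptide control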). As to conditions: FITC arrestin peptide, at 10 µM, stronger effect = higher value, AP2 beta2 appendage fragment, R879A mutant.
Chain of AP-2 complex subunit beta (Homo sapiens) (P63010 whole entry, looked up, the tested form may be a part, one chain of several): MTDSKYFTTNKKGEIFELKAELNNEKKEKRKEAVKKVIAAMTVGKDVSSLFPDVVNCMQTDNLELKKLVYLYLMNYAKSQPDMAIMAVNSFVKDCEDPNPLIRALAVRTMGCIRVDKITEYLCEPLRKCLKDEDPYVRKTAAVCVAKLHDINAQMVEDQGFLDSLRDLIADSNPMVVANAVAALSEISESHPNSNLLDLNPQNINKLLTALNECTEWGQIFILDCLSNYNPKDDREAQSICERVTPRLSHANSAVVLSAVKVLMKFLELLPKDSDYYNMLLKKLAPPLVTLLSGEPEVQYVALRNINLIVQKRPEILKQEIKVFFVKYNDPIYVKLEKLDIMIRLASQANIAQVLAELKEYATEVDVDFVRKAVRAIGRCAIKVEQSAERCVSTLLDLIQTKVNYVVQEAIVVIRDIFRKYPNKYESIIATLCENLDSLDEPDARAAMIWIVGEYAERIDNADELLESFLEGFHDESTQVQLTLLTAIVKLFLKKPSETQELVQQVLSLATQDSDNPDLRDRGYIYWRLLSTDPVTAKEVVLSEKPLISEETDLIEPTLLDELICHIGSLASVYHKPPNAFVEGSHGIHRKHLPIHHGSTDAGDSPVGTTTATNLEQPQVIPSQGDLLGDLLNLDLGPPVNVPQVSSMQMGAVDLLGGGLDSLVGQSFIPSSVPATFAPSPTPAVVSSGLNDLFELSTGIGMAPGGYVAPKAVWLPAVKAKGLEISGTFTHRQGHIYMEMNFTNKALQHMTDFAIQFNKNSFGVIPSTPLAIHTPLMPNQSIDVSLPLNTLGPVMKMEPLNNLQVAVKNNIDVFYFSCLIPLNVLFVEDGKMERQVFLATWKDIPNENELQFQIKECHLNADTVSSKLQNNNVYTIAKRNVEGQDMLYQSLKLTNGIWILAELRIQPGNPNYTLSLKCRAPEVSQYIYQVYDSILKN
Test [12] in a line: yeast V-ATPase proton transport modulators, S. cerevisiae, pHLuorin, HTS validation (AID 504600; in the data active means response above about 15%;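 further: plate controls were DMSO for no effect and reference compound for full effect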). The following applies: S. cerevisiae pHLuorin cytosolic pH, at 10 µM, stronger effect = higher value.
The subject of test [13] is anti-desmoglein-3 scFv antibody binding to human DSG3. Put plainly: inhibitors of anti-DSG3 scFv binding to DSG3, pilot screen, biochemical, validation compound set, bead-based, flow cytometry (AID 588368;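 active means binding below the plate cutoff, the plate median minus 3 SD, with a reading above zero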;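 further: signal is the median channel fluorescence of bead-bound GFP antibody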). As to conditions: Protein G beads, DSG3-Fc, scFv-GFP binding, at 10 µM, stronger effect = lower value.
A short description of test [14]: inhibitors of fungal efflux pumps CDR1, CDR2, MDR1, pilot screen, validation compound set, multiplex, phenotypic (AID 588506;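 active means efflux inhibition above 0.42, the validation set average plus 4 SD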;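 further: Nile Red retained in cells so higher fluorescence means more efflux inhibition; 0 = negative control wells and 1 = enniatin B 25 µM full block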). As to conditions: S. cerevisiae pump-expressing triplex, Nile Red efflux flow cytometry; at 10 µM; stronger effect = higher value; the pumps come from Candida albicans.
In test [15] the target is ATP-binding cassette sub-family B member 6 (Homo sapiens) (UniProt Q9NP58). The test can be described thus: ABCB6 transporter inhibitors, pilot screen, K562-ABCB6 cells, flow cytometry, validation set (AID 588550;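 active means inhibition above the screen-wide mean plus 3 SD, about 51%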;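 further: 0% = DMSO wells and 100% = benzethonium chloride 70 µM positive control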). As to conditions: K562-ABCB6 porphyrin accumulation, 1 h, at 10 µM, stronger effect = higher value.
Chain of ATP-binding cassette sub-family B member 6 (Homo sapiens) (Q9NP58 whole entry, looked up): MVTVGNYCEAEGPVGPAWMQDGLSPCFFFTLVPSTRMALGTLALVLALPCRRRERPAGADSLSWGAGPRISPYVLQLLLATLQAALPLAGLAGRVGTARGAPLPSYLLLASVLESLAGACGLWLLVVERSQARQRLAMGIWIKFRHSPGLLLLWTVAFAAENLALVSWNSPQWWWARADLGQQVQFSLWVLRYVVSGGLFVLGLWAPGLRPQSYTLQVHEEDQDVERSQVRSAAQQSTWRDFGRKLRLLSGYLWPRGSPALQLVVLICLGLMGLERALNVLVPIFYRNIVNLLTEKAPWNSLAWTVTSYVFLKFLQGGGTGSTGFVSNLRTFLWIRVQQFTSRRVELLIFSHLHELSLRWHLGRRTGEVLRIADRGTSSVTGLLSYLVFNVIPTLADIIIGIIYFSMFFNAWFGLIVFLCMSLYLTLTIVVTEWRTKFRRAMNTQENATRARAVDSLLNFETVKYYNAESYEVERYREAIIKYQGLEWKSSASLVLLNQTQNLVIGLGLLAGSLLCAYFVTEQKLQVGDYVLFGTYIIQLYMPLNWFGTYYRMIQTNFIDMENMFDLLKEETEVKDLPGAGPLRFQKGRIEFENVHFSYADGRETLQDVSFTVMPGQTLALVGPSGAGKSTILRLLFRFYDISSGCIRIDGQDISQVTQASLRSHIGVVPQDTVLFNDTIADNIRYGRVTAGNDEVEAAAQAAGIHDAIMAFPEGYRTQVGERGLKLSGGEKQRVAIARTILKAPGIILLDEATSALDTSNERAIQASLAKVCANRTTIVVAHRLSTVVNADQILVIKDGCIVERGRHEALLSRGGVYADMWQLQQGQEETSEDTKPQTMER
Test [16] can be described thus: promoters of myeloid differentiation in arrested cells, primary screen, cell-based, GFP/MAC1 double positive, flow cytometry, validation set (AID 588685;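 active means differentiation response of at least 50%, scaled between solvent and reference control, from cells with both markers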;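 further: compound exposure lasts four days before antibody staining and flow analysis; 0% = DMSO wells and 100% = 5 µM fulvestrant positive control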). The following applies: ER-HoxA9 marrow cells, stronger effect = higher value, normalized: vehicle 0, fulvestrant 100.
Where [17] appears, read: measured here: daughter cell gate.
[18] abbreviates: measured here: mother cell gate.
Setting [19] is: measured here: daughter cell gate response.
[20] abbreviates: measured here: mother cell gate response.

Structures are written as SMILES. The source made the active and inactive calls.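 How the source made its calls, unless noted: active means GFP response above 150% of the DMSO level; inconclusive means fewer than 70 events counted for a yeast strain; inactive means the rest.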

Chain of Beta-adrenergic receptor kinase 1 (Homo sapiens) (P25098 whole entry, looked up): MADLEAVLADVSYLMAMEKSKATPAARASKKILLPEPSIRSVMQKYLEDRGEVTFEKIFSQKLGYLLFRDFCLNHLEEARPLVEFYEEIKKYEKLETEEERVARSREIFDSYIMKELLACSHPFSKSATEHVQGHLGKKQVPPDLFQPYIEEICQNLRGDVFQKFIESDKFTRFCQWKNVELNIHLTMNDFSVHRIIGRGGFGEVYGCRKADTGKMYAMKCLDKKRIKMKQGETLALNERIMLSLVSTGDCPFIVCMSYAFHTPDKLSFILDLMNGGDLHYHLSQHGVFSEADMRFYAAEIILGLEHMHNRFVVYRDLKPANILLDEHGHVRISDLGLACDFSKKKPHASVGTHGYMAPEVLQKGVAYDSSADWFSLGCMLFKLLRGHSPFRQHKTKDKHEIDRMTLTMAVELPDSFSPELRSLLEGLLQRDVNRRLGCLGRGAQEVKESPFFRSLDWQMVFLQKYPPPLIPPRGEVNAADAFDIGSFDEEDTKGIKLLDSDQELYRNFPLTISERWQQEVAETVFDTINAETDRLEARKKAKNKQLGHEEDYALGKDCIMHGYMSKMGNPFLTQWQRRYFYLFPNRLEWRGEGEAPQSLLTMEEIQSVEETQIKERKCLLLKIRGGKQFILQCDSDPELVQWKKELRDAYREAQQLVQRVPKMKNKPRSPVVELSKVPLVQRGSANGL

For `Cc1cc(NCCOCCO)n2ncc(-c3ccc(Cl)cc3)c2n1`, the GFP response vs DMSO in test [1] is 94.3% (inactive); in test [1] (setting [17]), 93.1%; in [1] (setting [18]) it was 89.1%; in [3] it was 106% (inactive). In test [2], the GFP response relative to DMSO is 100% (inactive). Also, the GFP response, % of DMSO is 105% (inactive) in test [4], 102% (inactive) in test [5], 102% in test [5] (setting [17]) and 96.8% in test [5] (setting [18]).
In the case of `O=C(c1cccc(COc2ccc(Cl)cc2Cl)c1)N1CCN(c2ccccn2)CC1`, the figures for the GFP response vs DMSO in test [1], in test [1] (setting [17]) and in [3] were 80% (inactive), 83.6% and 103% (inactive), respectively. The GFP response relative to DMSO is 114% (inactive) in test [2], 107% in test [2] (setting [19]) and 117% in test [2] (setting [20]). The GFP response, % of DMSO in [4] is 86.6% (inactive); in test [5], 95.9% (inactive); in test [5] (setting [17]), 90.2%; in [5] (setting [18]), 95.6%.
For the molecule `CCN(CC)c1ccc2cc(C(=O)O)c(=O)oc2c1`, the GFP response vs DMSO is 95.1% (inactive) in test [1], 89.9% in test [1] (setting [17]), 94.2% in test [1] (setting [18]) and 110% (inactive) in [3]. The GFP response relative to DMSO in test [2] was 126% (inactive). In addition, the GFP response, % of DMSO in [4] was 105% (inactive); in [5] it was 94.4% (inactive).
Turning to `COc1ccc(C2C3=C(CCCC3=O)N(CC(=O)O)C3=C2C(=O)CCC3)cc1Cl`, the GFP response vs DMSO in [1] is 102% (inactive); in test [1] (setting [17]) it was 99%; in test [1] (setting [18]), 98.5%; in test [3], 100% (inactive). Moreover, the GFP response relative to DMSO in test [2] was 93.8% (inactive). The GFP response, % of DMSO was 104% (inactive) in test [4], 111% (inactive) in [5], 111% in [5] (setting [17]) and 111% in [5] (setting [18]).
With `CCc1ccc(C2CC(c3ccco3)=NN2S(C)(=O)=O)cc1` (stereo not drawn), the GFP response vs DMSO in test [1] was 108% (inactive); in test [1] (setting [17]), 108%; in test [1] (setting [18]) it was 101%; in test [3] it was 180% (active). Besides, the GFP response relative to DMSO in test [2] was 131% (inactive). Further, the GFP response, % of DMSO was 108% (inactive) in [4] and 188% (active) in test [5].
On to `Oc1ccc(COCc2ccccc2)c2cccnc12`, for which the GFP response vs DMSO was 98% (inactive) in [1], 93.8% in test [1] (setting [18]) and 114% (inactive) in test [3]. In addition, the GFP response relative to DMSO in test [2] is 149% (inactive); in [2] (setting [19]) it was 138%; in test [2] (setting [20]) it was 152%. Besides, the GFP response, % of DMSO in [4] was 98.6% (inactive); in [5], 95.8% (inactive); in test [5] (setting [17]), 101%; in test [5] (setting [18]), 91.5%. Moreover, the double positive events in test [6] worked out at 65.9%. For the same molecule, in test [6], the vesicle binding response was 129% (inactive). The inhibition was -0.43% (inactive) in test [7], -1% (inactive) in test [11] and 1% (inactive) in [15]. Moreover, the superoxide response (% of plate) in test [8] is 75.4% (inactive). For the same molecule, the aptamer binding inhibition in test [9] was 0% (inactive). For the same molecule, the response in test [10] was -7.8% (inactive); in test [12], 2.93% (inactive). In addition, in test [13], the binding (% of control) was 101% (inactive). Further, the efflux inhibition (fraction of control) in test [14] is 0.12 (inactive). In test [16], the differentiation response is 40.8% (inactive).
As for `O=C(O)CCC(=O)OCC1CCCCC1`, the GFP response vs DMSO in test [1] is 96.7% (inactive); in test [1] (setting [17]), 97.6%; in test [1] (setting [18]) it was 95.6%; in test [3], 103% (inactive). Besides, in test [2], the GFP response relative to DMSO is 104% (inactive). In addition, the GFP response, % of DMSO was 99.3% (inactive) in test [4], 98.6% (inactive) in test [5], 95.8% in test [5] (setting [17]) and 94.9% in test [5] (setting [18]).
